Screens (PubChem BioAssay)
Most compounds without a hit are left out; they make up all but 9.4% or so of the library.
AMA1-RON2 inh – disrupts binding of P. falciparum AMA1 to RON2. AlphaScreen AMA1-biotinylated RON2 peptide binding. Potency, µM (top dose mostly 58.2 µM), inactives show top-dose activity change, negative = inhibition, hits mostly inhibitors. 0.2% of 360,000 active;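 further: 0% = vehicle wells and -100% = peptide control; nearly all actives have a fitted effect of over 45% in size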
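AMA1 (3D7) with his tag at 25 nM final met compounds first, then biotinylated RON2 peptide at 25 nM; detection used donor plus acceptor beads, 10 µg/mL apiece, read by AlphaScreen after 30 min at room temperature.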
SARS PLpro yeast – blocks SARS-CoV papain-like protease in a yeast assay; Potency, µM (titrated, usually from 32.9 µM), for the others: at the top dose activity, positive = growth rescue, usual class: activators; S. cerevisiae expressing SARS-CoV PLpro, growth rescue; 0.19% of 330,000 active; calls by dose curve; further: 0% is about no effect; nearly all actives have a fitted effect of over 55% in size
Pf growth 48h – inhibits P. falciparum growth in the first generation, 48 h | P. falciparum luciferase growth in erythrocytes, 48 h | Potency, µM (doses to about 28.7 µM), for the others: top-dose activity change, negative = inhibition, actives largely listed as inhibitors | 5.9% of 310,000 active; further: on the % scale 0 is the no-effect control and ±100 the full control effect
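In quantitative HTS format, infected erythrocytes bearing luciferase-reporter parasites were treated for a single generation at 37 C. Luminescence after adding detection reagent served as the growth measure.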
Pf growth 96h – inhibits malaria parasite growth, 96 h. P. falciparum luciferase reporter growth, 96 h. 6.9% of 320,000 active. AID 504834. Potency, µM (doses to about 28.7 µM), for the others: at the top dose activity change, negative = inhibition, usual class: inhibitors; further: on the % scale 0 is the no-effect control and ±100 the full control effect
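P. falciparum expressing integrated firefly luciferase, in erythrocytes at 2% hematocrit, 0.05% parasitemia, incubated with compounds 96 h at 37 C, 5% CO2. Growth inhibition read as loss of luminescence; two-generation exposure targets delayed-death apicoplast inhibitors.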
Active calls of the source: *; ? = inconclusive; · = no result shown; [ ] = dose if it differs, or a comment. Unless noted, the call rests on the fitted dose curve; in most records, active means well fitted curve in the direction sought with a large enough effect; inconclusive means small, poorly fitted or top-dose-only effect, or another doubt; inactive means no such curve, though single readings can be large; an effect the other way counts as inactive or inconclusive. Potency means the concentration at half of the fitted maximal effect.

SMILES	AMA1-RON2 inh	SARS PLpro yeast	Pf growth 48h	Pf growth 96h
Nc1nc(NCCO)nc(N2CCCCCC2)c1[N+](=O)[O-]	-2%	0%	4%	22%
COc1cc2c(cc1OC)C(c1cccc([N+](=O)[O-])c1)NC(=O)C2 (stereo not drawn)	-3%	1%	4%	6.6µM*
CN(C)CCn1cnc2c1c(=O)[nH]c(=O)n2Cc1ccccc1	6%	0%	-23%	-9%
CCCCNc1ncnc2c1cnn2-c1ccc(Cl)cc1	-7%	-5%	45%	128%
CCCn1c(CN2CCN(C(=O)c3ccco3)CC2)nc2c1c(=O)n(C)c(=O)n2C	2%	5%	0%	4%
O=C(Oc1ccccc1)c1cc2ccccc2oc1=O	-9%	1%	21%	40%
COc1ccc(CCN(C)C(=O)COc2ccc(N(C)S(=O)(=O)c3ccc(C)cc3)cc2)cc1OC	10%	-9%	9.3µM*	10µM*
COc1cccc(/C=C/C(=O)OCC(=O)c2ccc(C)c(C)c2)c1OC	-9%	-3%	-24%	-22%
Cc1nc(Oc2ccc(S(=O)(=O)N3CCOCC3)cc2Cl)c2c3c(sc2n1)CCCC3	-3%	11%	?	13µM*
COc1cc(/C=C(\C#N)c2nc3ccccc3[nH]2)ccc1Oc1ccc([N+](=O)[O-])cn1	54%	1%	5.9µM*	4.1µM*
O=C(CN1CCN(Cc2ccccc2Cl)C1=O)NCc1ccco1	5%	1%	6%	3.3µM*
O=C(CCl)N1CCN(S(=O)(=O)c2ccc3c(c2)OCCCO3)CC1	-6%	10%	?	?
O=C(CCl)N(c1ccccc1)C1CCCCC1	2%	1%	10µM*	13µM*
COc1cc(/C=N/n2c(C)nc3ccccc3c2=O)ccc1O	-7%	3%	-14%	7%
O=C(CCl)NC1CCCc2ccccc21 (stereo not drawn)	-8%	0%	12µM*	48%
CCN(C(=O)/C=C/c1ccccc1)C1CCCCC1	11%	-2%	84%	13µM*
COC(=O)c1nc(-c2ccc3c(n2)C(=O)C(N)=C(OC)C3=O)c(N)c(-c2ccc(OC)c(OC)c2O)c1C	59%	1%	0.093µM*	?
COc1cc2nc(N(CCCN(C)C)C(=O)c3ccc(C(=O)c4ccccc4)cc3)sc2cc1OC	?	-2%	?	?
CCOc1cc2c(cc1OCC)C(c1ccccc1)N(c1ccccc1)C(=O)C2 (stereo not drawn)	-19%	2%	?	4.1µM*
CCN(C1CCCCC1)S(=O)(=O)c1ccc(-n2cnnn2)c(C)c1	0%	0%	0%	-26%
COc1ccc(Cl)cc1NC(=O)CN(C)Cc1cccs1	11%	-1%	?	?
O=C(COC(=O)c1cccc(F)c1)Nc1cccc(S(=O)(=O)N2CCOCC2)c1	5%	·	·	·
Cc1cc(C)n(-c2ccc(C(=O)OC(C)C)cc2)n1	-4%	2%	83%	0%
CSc1nc(Oc2ccc3ccccc3c2)c2ccccc2n1	20%	-6%	10µM*	?
O=C(CSc1ncn[nH]1)NCCC(c1ccccc1)c1ccccc1	5%	2%	?	10µM*
SMILES	AMA1-RON2 inh	SARS PLpro yeast	Pf growth 48h	Pf growth 96h
CCOC(=O)N1CCC(NC(=O)Cn2cc3c(n2)CCC(C)C3)CC1 (stereo not drawn)	6%	26%	-8%	48%
Cc1sc2ncnc(NCC(O)c3ccc([N+](=O)[O-])cc3)c2c1C (stereo not drawn)	0%	-2%	9.3µM*	?
CC(=O)c1ccc(NC(=S)NC(NC(=O)c2ccco2)C(Cl)(Cl)Cl)cc1 (stereo not drawn)	-3%	5%	·	-32%
CC(=NOC(=O)c1ccc(I)cc1)c1nccs1	-3%	·	·	·
Cc1ccc(N=C2NC(=O)/C(=C/c3cn(C)c4ccccc34)S2)cc1C	-19%	17%	?	4.7µM*
O=C(NCCc1c[nH]c2ccccc12)C(=O)NCC1OCCCN1S(=O)(=O)c1ccc(F)cc1 (stereo not drawn)	-5%	29%	?	?
COCCNC(=O)C(c1ccccc1F)N(C(=O)C(=O)NC1CCCC1)C1CCCCC1 (stereo not drawn)	0%	-1%	-4%	12µM*
CC(C)n1c(=O)c(C=Nc2ccc(Cl)cc2)c(O)n(Cc2ccco2)c1=O	·	9%	10µM*	1µM*
Cc1cccc(C)c1NC(=O)N1CCCCCCC1	-14%	1%	14%	-16%
Cc1c(C(=O)N2CCN(C)CC2)oc2ccc(S(=O)(=O)N3CCOCC3)cc12	4%	7%	-21%	8.3µM*
CC1=CC(=O)NS(=O)(=O)O1	·	·	-5%	-9%
Cc1ccc2sc(N(CCCN(C)C)C(=O)c3ccc(S(=O)(=O)N(C)Cc4ccccc4)cc3)nc2c1C	?	-14%	10µM*	12µM*
CC(C)Oc1ccc(CCNC(=O)C2CCC(=O)N(Cc3cccc(F)c3)C2)cc1 (stereo not drawn)	3%	9%	-9%	?
COCCC(C(=O)Oc1c(C(C)(C)C)cc(C)cc1C(C)(C)C)c1ccccc1 (stereo not drawn)	2%	-5%	8.3µM*	5.2µM*
CCCCn1c(N)c(N(CCOC)C(=O)c2ccc(-c3cccc(C(F)(F)F)c3)o2)c(=O)[nH]c1=O	-9%	9%	13µM*	7.4µM*
COc1ccc(/C=N/NC(=O)c2ccco2)cc1OCc1ccccc1	-7%	0%	8.3µM*	?
Cc1ccc2nc3c(cc(C(=O)NCC4CCCO4)c(=N)n3CC3CCCO3)c(=O)n2c1 (stereo not drawn)	-19%	-1%	45%	54%
Cc1onc(-c2c(Cl)cccc2Cl)c1C(=O)N=S(C)(=O)c1ccccc1 (stereo not drawn)	-15%	0%	?	10µM*
CSc1ccc(OC2(C)CCN(Cc3ccccc3)C2)cc1 (stereo not drawn)	-26%	·	·	·
CC(C)(C)c1cc(CN2CCOCC2)c(C(=O)O)o1	-5%	2%	11%	3.3µM*
Cc1ccc(-c2cc(C(=O)N3CCN(c4ccccc4O)CC3)c3ccccc3n2)cc1	-7%	-10%	3.3µM*	?
O=C(Nc1ccc(Cl)cc1)OCCN1CCOCC1	-5%	·	·	·
CC(=O)Nc1ccc(S(=O)(=O)Nc2ncccn2)cc1	-1%	8%	6%	0%
Cc1c(/C=N/NC(=O)C(C)(C)Oc2ccc(Cl)cc2)cnn1C	14%	1%	0%	·
CCCc1c(C)c2cc(C)ccc2[nH]c1=O	-1%	-1%	15%	9.3µM*
SMILES	AMA1-RON2 inh	SARS PLpro yeast	Pf growth 48h	Pf growth 96h
CCCCCCN(C(=O)CCCCCN1C(=O)NC(c2ccc(-c3ccccc3)cc2)C(C(=O)OCc2ccccc2)=C1C)C(C(=O)NCCCC)C1CCCCC1 (stereo not drawn)	·	0%	0.83µM*	2.6µM*
COc1ccc(C(CNC(=O)c2cccc(Br)c2)N2CCCC2)cc1 (stereo not drawn)	2%	0%	·	?
CCN(CC(=O)Nc1cc(S(=O)(=O)N2CCCCC2)ccc1C)Cc1ccccc1	-3%	-2%	?	12µM*
CCOC(=O)C1CCN(S(=O)(=O)c2cn(C)c(=O)n(C)c2=O)CC1	8%	-3%	0%	4%
COc1cccc(CNC2CCCc3ccccc32)c1OC (stereo not drawn)	-15%	2%	-9%	2.9µM*
CCN1C(=O)/C(=c2\sc3nc(=O)c(Cc4ccccc4)nn3c2=O)c2ccccc21	-4%	1%	4%	30%
